# According to the supplement of paper PMC11417369:
# ± gives the standard deviation of the averaged measurements. The full ranking holds about 25,000 sequences; the median of “ln(normalized median fluorescence intensity)” is about 8.9, and the highest 2% start at about 10. Many of the other results were omitted from the sample, so the highest values are more common in it than they were.
# Test system: PfAP2-LT AP2 domain (GST-tagged)
# Assay: gcPBM binding intensity (ln(normalized median fluorescence intensity)); higher = stronger DNA binding
# Summary of the method: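 The highest Masliner-normalised natural-log median intensity across replicate spots of either probe orientation is reported as binding intensity. GST-tagged P. falciparum DNA-binding domains expressed in E. coli were applied for 1 h to an Agilent 4 × 180k array of primer-extended double-stranded 36-bp intergenic genomic probes plus negative controls, and bound protein was detected with Alexa488 anti-GST antibody and scanned at 488 nm.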
row,Sequence,gcPBM binding intensity (ln)
1,TCTATACCTATTCTTACACACATATGTATAAATATA [CACACA_site6407],9.04 ± 0.36
2,CAAGGACAATTTACAAACATAATATATGTATATATA [TGCATGCA_negctrl_site5],8.66 ± 0.55
3,TAATTATGCCAACACACACACACACCCAACTAAAAA [CACACA_site8823],9.965 ± 0.092
4,AACACGCGCAGACACACACACACACGCACATATATA [CACACA_site7104],10.3 ± 0.28
5,ACTAAAAGGCTTAAATGTACATATTATATATATATA [XGTACX_site5897],8.89 ± 0.42
6,TAACCATACATACATACACACACACCCACATATATA [CACACA_site8951],9.95 ± 0.13
7,ATAAATATTAAAAGTACACACAGATACACTAATTAT [CACACA_site1808],9.16 ± 0.36
8,TATAAATAAAGACACACACACATATAAATAAATATA [CACACA_site7155],9.68 ± 0.26
9,AAACGTGCGTATATGTGTACGCATATATATATATAT [XGTACX_site5252],10.2 ± 0.34
10,AATAATAATTTAAAAAGTACATTCTAATAAACACGT [XGTACX_site1444],8.78 ± 0.52
11,CCCTCCCCATGTTTAGTGCAAAAATATTTGAAATTG [GTGCAC_site9873],10.1 ± 0.057
12,AAGACTGCACTTTAAGCACACAAATATATTTTTTTT [CACACA_site8337],8.86 ± 0.38
13,AGGGACATATATATCACACACAAAAATTAGTCCCTT [CACACA_site2778],9.39 ± 0.44
14,AAGATAATTACGCACACACACACACGCCCACAACTA [CACACA_site7255],10.4 ± 0.12
15,ATATATATATTTTTATGAGGCATAAGTAATATTTTT [TGCATGCA_negctrl_site317],8.53 ± 0.4
16,TAAATGTCTTCAATGAAGTGGAAATGCTGTTATATA [CACACA_negctrl_site1155],8.54 ± 0.31
17,CAAGCACAGAAACACACACACACACCGACACAGACA [CACACA_site4359],10.1 ± 0.15
18,GAATAAAAATTTTAATGTACATATTTTTTATTTATA [XGTACX_site8935],8.41 ± 0.49
19,AGTAAATTATATATCTGTACATATATATATGTGTAT [XGTACX_site5519],9.04 ± 0.28
20,CAAATACACGGACACACACACACAAAAAAAAAAAAA [CACACA_site6385],10 ± 0.71
21,AGTATTATATATATATGTACATAATATACATATATA [XGTACX_site8514],8.73 ± 0.36
22,ATACTAAAAAGTATCTGTACTTATTTTAAAAATAAA [XGTACX_site4116],8.19 ± 0.53
23,TATTTTAAAAAAAAAAGTACACATAATATATATAAC [XGTACX_site5416],8.57 ± 0.57

row,Sequence,gcPBM binding intensity (ln)
1,TACACAAGAAAATTCACACACACACCGATATATATA [CACACA_site6008],9.87 ± 0.16
2,ATATAACTTTTAAAAGCATGCAAATATTTACTCAAT [TGCATGCA_site396],8.78 ± 0.45
3,AAAAAAAAAAAAAAAACACACACATACACCCAAAAA [CACACA_site7910],9.78 ± 0.23
4,GGACTATACAGTTATACACACACATATATATATAAT [CACACA_site7991],9.6 ± 0.4
5,TCAAAGCACACATACACACACATATAGATTTATATA [CACACA_site6272],9.73 ± 0.16
6,ATGAGTTACATGGGAAAAATATATATATATATATAT [CACACA_negctrl_site579],9.8 ± 0.23
7,TATATTTATATATGTTGTACTCTCCAATAATATTCC [XGTACX_site4438],8.76 ± 0.52
8,TAAAATATAGAAAATTTTATTAAATATAAAAAAATA [CACACA_negctrl_site1441],8.28 ± 0.47
9,ATAACATATTTCTTTTGTACTCAAAATAAAATTAAT [XGTACX_site2479],8.37 ± 0.4
10,TATTTATATTTATATACACACATACATATTTATATT [CACACA_site6535],9.1 ± 0.4
11,CACCCACCCACATACACACACATACACATATATATA [CACACA_site1722],10 ± 0.22
12,TATATATATATTATATGTACGTATGTATGTATATAT [XGTACX_site6451],8.88 ± 0.3
13,TATATTATGACCACCACACACCTATACACATAACAT [CACACA_site7199],9.45 ± 0.16
14,GACAAAAAATTAAAATAAAATAATAATATAATAAAA [GTGCAC_negctrl_site234],8.55 ± 0.67
15,AAAAAAAAAAAAAACACACACACAAATACAAATACA [CACACA_site414],9.9 ± 0.36
16,TATATATACATATACACACACACACCGATATATATA [CACACA_site8706],9.9 ± 0.29
17,ATAAATACAGATAACACACACATATATATATATATA [CACACA_site5431],10.225 ± 0.0071
18,TTAGGCAAGGCGGGGGGTACGTTTTTATATAATTAT [XGTACX_site8029],10.2 ± 0.14
19,TTAACAAATAGACACACACACACACGCAAAAAAAAA [CACACA_site6387],10.3 ± 0.33
20,AAAACATAACATTGTTGTACTACTAATAAAATAAGT [XGTACX_site6149],8.8 ± 0.52
21,TTAATCATAAAAGTCACACATAATAAGAAAAAGCTT [CACACA_site4616],8.78 ± 0.37
22,ATAAATAAAGGACACACACACACACTAGAAAAAAAA [CACACA_site5450],10.2 ± 0.3
23,TATAAATAAAAACACACACACATATATATATATATA [CACACA_site2319],9.88 ± 0.12

row,Sequence,gcPBM binding intensity (ln)
1,AAAAACAACACAGATAAATTAACACACACACACATA [XGTACX_negctrl_site588],10.1 ± 0.12
2,TTGCCATTAATTTATACACACACATTTTAATTTTTT [CACACA_site8150],9.16 ± 0.39
3,CGCATACACCAACACACACACACATATATATATATA [CACACA_site635],9.96 ± 0.48
4,AAAAAATTAGATTATGCACACACACTAATAAATAAT [CACACA_site8604],9.38 ± 0.32
5,TTCTTTTTTCTTTATGGTACGTGTAATATATATCAA [XGTACX_site7960],8.82 ± 0.45
6,AGATCATAATATTATACACACATTATATATCTGTAA [CACACA_site4925],9.14 ± 0.26
7,CATATAAAAAGACACACACACACATATATATATATA [CACACA_site940],9.92 ± 0.31
8,TATTAAAGATACTCGGTATAAATAAATTTTAATGTG [XGTACX_negctrl_site239],8.54 ± 0.52
9,GAATACATAATAACATGTACACACATTCTTCTATAA [XGTACX_site8725],9.01 ± 0.36
10,CTAAAATACGGACACACACACACATATATATATATA [CACACA_site6138],10.3 ± 0.11
11,TAAATAAATTTATACACACACACACGGATATAAATA [CACACA_site6532],9.82 ± 0.071
12,CGAAATCATATGTACACACACATATATATATATATA [CACACA_site2151],10.1 ± 0.18
13,AGTATACACAGACACACACACACATATATATATATA [CACACA_site8510],10.3 ± 0.42
14,AACATACATAAACACACACACACACCCACAGAGACA [CACACA_site4430],10.29 ± 0.035
15,TGCAACAAAATAAACACACACACACTAACACAAAAA [CACACA_site7567],9.98 ± 0.33
16,GTTTAGATAAAAGGGCGTACATCTATTTTTGACTAA [XGTACX_site7170],8.62 ± 0.36
17,AAAAAAAAAAAAAAAACACACACAACACCCATACCT [CACACA_site9208],9.92 ± 0.14
18,TATACACCCTAAAATACACACACACCCACCCATATA [CACACA_site9380],10.06 ± 0.078
19,TATGAAATGCTCCAATCACACATGAATGTAATATAT [CACACA_site5458],8.73 ± 0.35
20,TTTTTAAAAAAGATAAGCGAAAGAATTAATTTTTAA [GTGCAC_negctrl_site197],8.13 ± 0.52
21,AAAATTATATGTAATTGTACGGAATTATATACGCAA [XGTACX_site2048],8.72 ± 0.41
22,ATATTATTTTAAAGTACACACATATATTAATATATA [CACACA_site2315],8.76 ± 0.38
23,CATACCTATAGACACACACACACACGCACGCACAAA [CACACA_site6374],10 ± 0.18

row,Sequence,gcPBM binding intensity (ln)
1,AAATTATAATTAGGAACACACATATATATATATATA [CACACA_site3098],9.78 ± 0.29
2,CATACATACAAACACACACACATATATATACATACA [CACACA_site852],10.1 ± 0.38
3,TTTTGAAGCTTTAAAACATATATATATATATATATA [CACACA_negctrl_site184],9.75 ± 0.41
4,ATTATAATTATTTTGTTGCACTATTTTTGTAGGCCA [GTGCAC_site9734],8.8 ± 0.49
5,CATACATACAGACACACACACATATTTATATTTATA [CACACA_site6172],9.9 ± 0.41
6,AATTTATAAATAATTAATTTGATAAATTATAAAGGG [GTGCAC_negctrl_site544],8.45 ± 0.45
7,TAATGGAATAAAAATTGTACATATTTTTTTTTTTTT [XGTACX_site7669],8.45 ± 0.36
8,TATATATATATTTATACACACACATATATTTATATA [CACACA_site8054],9.13 ± 0.29
9,ATATATATATATATATAATATATAATATATATATAT [CACACA_negctrl_site96],9.01 ± 0.11
10,TATATTTGGAAAACATGTACATATAACAATATGTAA [XGTACX_site324],8.71 ± 0.34
11,AGGGAATAATATTAATGTACATATATGAACTTGTTT [XGTACX_site6089],8.93 ± 0.43
12,AGGATACACGGACACACACACATATATATATATATA [CACACA_site4654],10.43 ± 0.078
13,AAATAACAAATTTTTAAAATGTATATATATATATAT [TGCATGCA_negctrl_site219],9.51 ± 0.12
14,CACATACCCATACAAACACACATTATATATATATAT [CACACA_site4965],9.56 ± 0.33
15,TAAAACATAAGAGACACACACACATATATATATATA [CACACA_site3643],10.1 ± 0.16
16,ATATATATTTTAATAACACACATATATTATATTATA [CACACA_site4387],8.7 ± 0.38
17,ATACTAAAGAAACACACACACATATATATATAGAAT [CACACA_site100],9.94 ± 0.28
18,TAAACACCCATATAAACACACATACATACATACATA [CACACA_site5383],9.53 ± 0.4
19,ATTATATATATGTGCACACAAAAGATATATATATAT [CACACA_site5205],9.95 ± 0.26
20,AAATTTGGCAGACACACACACACACGCACACGCACA [CACACA_site6423],10.4 ± 0.33
21,CGCCCACAGATATATACACACATATATAAATAAATA [CACACA_site6877],9.04 ± 0.33
22,AAAATACATAGACACACACACACACGGATATAAATA [CACACA_site7643],10.2 ± 0.2
